# Measurements from PubChem BioAssay (NCATS).
# Records with an inconclusive call do not appear. A call without a number means that no potency is given here. The source made the active and inactive calls. The call rests on the fitted dose curve; in most records, active means well fitted inhibition curve with a large enough effect; inconclusive means small, poorly fitted or top-dose-only effect; inactive means flat fitted curve, though single readings scatter.
# Tested on: HB3
# Assay: qHTS profiling for inhibitors of Plasmodium falciparum proliferation (AID 504749); further: nearly all actives have a fitted effect of over 60% in size
# Conditions: P. falciparum in erythrocytes, SYBR Green DNA, 72 h; series mostly up to 28.7 µM
# In short: (§1)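 SYBR Green fluorescence of parasite DNA, read after lysis and overnight dark incubation, measured growth over 72 h in erythrocyte culture at 0.3% parasitemia and 2.5% hematocrit. Data normalised to DMSO and 0.29 uM artemisinin, with plate-drift correction.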
# Potency means the concentration at half of the fitted maximal effect.
row,Structure (SMILES),Potency
1,Cc1cc(C)cc(C(=O)OC2CC3CCC(C2)N3C)c1 (stereo unspecified),inactive
2,CCCN1CCCC2Cc3nc(N)ncc3CC21 (stereo unspecified),inactive
3,COc1ccc2c3c1O[C@H]1[C@@H](O)C=C[C@H]4C(C2)NCCC341 (stereo partly specified),inactive
4,CCCCCC(O)C1C(=O)OC(C)C(O)\C=C/C=C\C=C/C=C\C=C(\C)C(O)C(O)C(O)CC(O)CC(O)CC(O)CC(O)CC1O (stereo unspecified),inactive
5,CCCCCc1cc(O)c2c(c1)OC(C)(C)C1CC=C(C)CC21 (stereo unspecified),5.01 µM (active)

# Tested on: ICS
# Assay: as above
# Conditions: P. falciparum in erythrocytes, SYBR Green DNA, 72 h; series mostly up to 28.7 µM
# In short: as §1
row,Structure (SMILES),Potency
1,C[C@H](N)Cc1ccccc1,inactive
2,C[C@]12C=CC(=O)C=C1CC[C@@H]1C2CC[C@]2(C)OC(=O)CCC12 (stereo partly specified),inactive
3,OCC(O)[C@H]1O[C@@H]2O[C@H](C(Cl)(Cl)Cl)O[C@@H]2[C@H]1O (stereo partly specified),inactive
4,CC1(C)[C@@H](C=C(Cl)Cl)[C@@H]1C(=O)OCc1c(F)c(F)cc(F)c1F,inactive
5,CC1(C)S[C@@H]2[C@H](N)C(=O)N2C1C(=O)O (stereo partly specified),inactive
6,C=C1Nc2ccccc2C(=O)N1c1ccccc1C,inactive
7,CC1OC(O[C@H]2C[C@@H](O)[C@]3(CO)[C@@H]4C(CC[C@]3(O)C2)[C@@]2(O)CC[C@H](C3=CC(=O)OC3)[C@@]2(C)C[C@H]4O)C(O)C(O)C1O (stereo partly specified),inactive
8,O=[N+]([O-])OC1CO[C@H]2C(O[N+](=O)[O-])COC12 (stereo partly specified),inactive
9,CCOC(=O)/C=C(C)/C=C/CC(C)CCCC(C)C (stereo unspecified),inactive
10,[S]=[Sb][S][Sb]=[S],inactive
11,CN1C2CCC1C(C(=O)O)C(OC(=O)c1ccccc1)C2 (stereo unspecified),inactive
12,C[C@@H]1CC[C@H]2[C@@H](C)C(=O)O[C@@H]3OC4(C)CC[C@@H]1C32OO4 (stereo partly specified),0.0025 µM (active)
13,Cc1ccc2c(c1)[C@@H]1CN(C)CC[C@H]1N2,inactive
14,Nc1nc(O)c(-c2ccccc2)o1,inactive
15,C=CC[N+]1(C)CCC23c4c5ccc(O)c4O[C@H]2C(=O)CC[C@@]3(O)C1C5 (stereo partly specified),inactive
16,OC[C@@H](O)[C@H]1O[C@@H]2OC(C(Cl)(Cl)Cl)O[C@H]2[C@H]1O (stereo partly specified),inactive
17,CCCCCCC(=O)O[C@H]1CC[C@H]2[C@@H]3CCC4CC(=O)C=C(C)[C@]4(C)[C@H]3CC[C@]12C (stereo partly specified),10 µM (active)
18,CCCN1CCCC2Cc3nc(N)ncc3CC21 (stereo unspecified),inactive
19,COc1ccc2c3c1O[C@H]1[C@@H](O)C=C[C@H]4C(C2)NCCC341 (stereo partly specified),inactive
20,CCCCCC(O)C1C(=O)OC(C)C(O)\C=C/C=C\C=C/C=C\C=C(\C)C(O)C(O)C(O)CC(O)CC(O)CC(O)CC(O)CC1O (stereo unspecified),inactive
21,CCCCCc1cc(O)c2c(c1)OC(C)(C)C1CC=C(C)CC21 (stereo unspecified),0.891 µM (active)
